{"source": "paper PMC7819943", "about": "“Rice protein-binding microarrays: a tool to detect cis-acting elements near promoter regions in rice”", "note": "The full ranking holds about 68,000 sequences; the median of “fluorescence intensity (a.u.)” is about 9,100, and the highest 2% start at about 16,000. The list comes from a sample in which the highest values are over-represented; it also holds similar and randomly drawn sequences."}
{"molecular_target": "OsWRKY34 (Oryza sativa, UniProt Q0JBA9 1-250)", "sequence (Q0JBA9 entry or part of it)": "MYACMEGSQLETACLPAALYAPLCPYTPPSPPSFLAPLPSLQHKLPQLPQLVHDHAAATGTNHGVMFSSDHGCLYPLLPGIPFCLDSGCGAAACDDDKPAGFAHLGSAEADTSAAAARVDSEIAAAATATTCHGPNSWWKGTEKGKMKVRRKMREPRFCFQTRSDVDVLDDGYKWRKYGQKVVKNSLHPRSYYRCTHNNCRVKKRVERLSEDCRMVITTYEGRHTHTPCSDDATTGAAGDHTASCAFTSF", "assay": "protein-binding microarray (RPBM); PBS, 2% BSA, 51.3 ng/ul salmon testes DNA, 50 uM zinc acetate, 200 nM TF, 25 C, 1 h; high values mean tight binding", "settings": "protein: recombinant; tags: N-terminal polyhistidine and DsRed monomer fusion (pET32a); label: CyDye5-dUTP incorporated in the synthesized complementary strand; 3' TTTTT single-stranded linker to array surface; dsDNA, one strand shown", "summary_of_the_method": "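In PBS with 2% BSA, salmon testes DNA and 50 µM zinc acetate, 200 nM protein was incubated on a custom Agilent array at 25 °C for 1 h and then washed off. The array had been made double-stranded by primer extension with Cy5-dUTP and blocked with 2% BSA. The proteins were transcription factors fused N-terminally to polyhistidine and DsRed, expressed in E. coli BL21-CodonPlus and purified on Ni–NTA. The binding signal is per-feature fluorescence intensity (arbitrary units) from an Axon 4000B scanner.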"}
{"sequence": "GCTGGGAGTTAGAACGGTGATCCATCTAGATGTAATGGTCCGGAGTCACCTAGTGCAG", "binding signal": "8740 fluorescence intensity (a.u.)"}
{"sequence": "AAACAGAGGTTTTTCTCCTGTACATGTGTCCCATGCCAACCGGAGTCACCTAGTGCAG", "binding signal": "9880 fluorescence intensity (a.u.)"}
{"sequence": "TCCCTCGGTCCCATCGTATATATATATACCGTATGTCCCGCGGAGTCACCTAGTGCAG", "binding signal": "9470 fluorescence intensity (a.u.)"}
{"sequence": "CGGGCGGGTCAAGGTCTCCTCCTCTCTCGTCGGCGACCTCCGGAGTCACCTAGTGCAG", "binding signal": "10900 fluorescence intensity (a.u.)"}
{"sequence": "GCTTCGTTGGCTCCGTGAAACTGTCTCTCTCTCCCAACTCCGGAGTCACCTAGTGCAG", "binding signal": "8030 fluorescence intensity (a.u.)"}
{"sequence": "GGGCGGAGCGGGGCGGAGGGAGAGGAGGGAGAGGAGGGAGCGGAGTCACCTAGTGCAG", "binding signal": "8480 fluorescence intensity (a.u.)"}
{"sequence": "TGTGTGAGATTTTTGCATGTTTTTGTTGTGTTTGTTCATACGGAGTCACCTAGTGCAG", "binding signal": "8580 fluorescence intensity (a.u.)"}
{"sequence": "TCCTTTGACTTTTTAACCAGCTGTCTACTAGTAGTACTACCGGAGTCACCTAGTGCAG", "binding signal": "17800 fluorescence intensity (a.u.)"}
{"sequence": "GCACTACCTTCACCATTTTTTTTGATTTTTTTCTTTTTTTCGGAGTCACCTAGTGCAG", "binding signal": "8270 fluorescence intensity (a.u.)"}
{"sequence": "ATCCATGGGCCTCGTTGGTTATAGCCTGTGTGCATCAACACGGAGTCACCTAGTGCAG", "binding signal": "8230 fluorescence intensity (a.u.)"}
{"sequence": "GTCGTGGGCGGGAGGTGGTGGTGGTGGTGCTGCTGCATTGCGGAGTCACCTAGTGCAG", "binding signal": "11600 fluorescence intensity (a.u.)"}
{"sequence": "TTCCTTTTGTCCTCCATGCTCTCTGTATGTCGGTATTTTACGGAGTCACCTAGTGCAG", "binding signal": "10500 fluorescence intensity (a.u.)"}
{"sequence": "ATTATAAGTTGTTTCTTCTTAGGTTGTGTTTAGTTCCTTGCGGAGTCACCTAGTGCAG", "binding signal": "9250 fluorescence intensity (a.u.)"}
{"sequence": "ACCTCTTCCTCGACGCCGCCGCCGACCACCACCCCGCCGGCGGAGTCACCTAGTGCAG", "binding signal": "8670 fluorescence intensity (a.u.)"}
{"sequence": "TTTCCGTTCCTTTCTTTCCTTCTCGCGTTTGCGTGGTGGGCGGAGTCACCTAGTGCAG", "binding signal": "10500 fluorescence intensity (a.u.)"}
{"sequence": "GTTTTACACTATTCACGTTCAACGTTTGACCGTTCGTCTTCGGAGTCACCTAGTGCAG", "binding signal": "13400 fluorescence intensity (a.u.)"}
{"sequence": "TGTGGGTTGGAGGGAGGAGGGGATTGAAGGGTTGTTAATTCGGAGTCACCTAGTGCAG", "binding signal": "14900 fluorescence intensity (a.u.)"}
{"sequence": "TGTTGTTGACTTTTAAACACATGTTTGATCATTTGTCTTACGGAGTCACCTAGTGCAG", "binding signal": "14600 fluorescence intensity (a.u.)"}
{"sequence": "CCTGTGTGTTGGTGCTGTCGGTATGTGGGTGGTGGTATTTCGGAGTCACCTAGTGCAG", "binding signal": "14600 fluorescence intensity (a.u.)"}
{"sequence": "ATACCACCTTATATACTTTGCCAAAACCACCTTTTCCAAGCGGAGTCACCTAGTGCAG", "binding signal": "9040 fluorescence intensity (a.u.)"}
{"sequence": "TGGTGGCGGCGGTGGCAGTGGTGGTGTTGGGATTGGGGTACGGAGTCACCTAGTGCAG", "binding signal": "9230 fluorescence intensity (a.u.)"}
{"sequence": "ATTTGTATTTGTTTTTTGTTTGTTAGTATTAGGGTGCTTTCGGAGTCACCTAGTGCAG", "binding signal": "9720 fluorescence intensity (a.u.)"}
{"sequence": "ATACATTTATTCCTTCTTAGAGTCACTACTCTTCATTGAACGGAGTCACCTAGTGCAG", "binding signal": "8060 fluorescence intensity (a.u.)"}
{"sequence": "GTAGGAGGAGGAGGAGGAGGTGGTGGTGGTGGTGGTGATGCGGAGTCACCTAGTGCAG", "binding signal": "15100 fluorescence intensity (a.u.)"}
{"sequence": "GCTTACTGGTTATGGTTGGTAGGGTTGGACGTGTAACAGACGGAGTCACCTAGTGCAG", "binding signal": "20900 fluorescence intensity (a.u.)"}
{"sequence": "CATCATACAGTAACAGCACAAGCACACACTACACGCACTCCGGAGTCACCTAGTGCAG", "binding signal": "8640 fluorescence intensity (a.u.)"}
{"sequence": "TTCAAAATATTTGACACCGTTGACTTTTTAGTACGTGTTTCGGAGTCACCTAGTGCAG", "binding signal": "18200 fluorescence intensity (a.u.)"}
{"sequence": "TTGTCAGTTTTCTCTAAACCACAGTAATTAGTCAGTTTCACGGAGTCACCTAGTGCAG", "binding signal": "8420 fluorescence intensity (a.u.)"}
{"sequence": "CGTCTCTAAATACTTGACGCCGTTGACTTTTTTAAATATGCGGAGTCACCTAGTGCAG", "binding signal": "26900 fluorescence intensity (a.u.)"}
{"sequence": "ACCTTGGACAACTGACTTCTCTACAGACATTAACCTTTTTCGGAGTCACCTAGTGCAG", "binding signal": "8730 fluorescence intensity (a.u.)"}
{"sequence": "ACAACACGCCGCCTCGCCTGCCCATCCCGTCCAACCCACGCGGAGTCACCTAGTGCAG", "binding signal": "9200 fluorescence intensity (a.u.)"}
{"sequence": "AGCAAATTCCTTTATGTTTTTTCTTATGTCTTCTCCAGCTCGGAGTCACCTAGTGCAG", "binding signal": "9040 fluorescence intensity (a.u.)"}
{"sequence": "TTTAGTATATAAAAGATTATAGGGGAGGTTCATTACTTTCCGGAGTCACCTAGTGCAG", "binding signal": "8410 fluorescence intensity (a.u.)"}
{"sequence": "GCGGTGGTGGACAGTCCCAGACTGACTTGTGGTGGGGACTCGGAGTCACCTAGTGCAG", "binding signal": "9560 fluorescence intensity (a.u.)"}
{"sequence": "GCTACTACTGCTGCTGCTGCTACTTATCCACCGCTTTTTTCGGAGTCACCTAGTGCAG", "binding signal": "13600 fluorescence intensity (a.u.)"}
{"sequence": "TGGGAGGGTTTCTGATCATCAGCTGTCCTCTTTACCGGCACGGAGTCACCTAGTGCAG", "binding signal": "11300 fluorescence intensity (a.u.)"}
{"sequence": "TGTGGTGCGTGCCGCGTGCGGGAGGGCAGGGTGAGGTGAGCGGAGTCACCTAGTGCAG", "binding signal": "8810 fluorescence intensity (a.u.)"}
{"sequence": "CCATTGACTTTTTGTCCAACGTTTGACCATTCGTCTTATTCGGAGTCACCTAGTGCAG", "binding signal": "17000 fluorescence intensity (a.u.)"}
{"sequence": "ATTTTTTATGGGTGTTTGGTTAGTGGGTGGGAGTGGGATACGGAGTCACCTAGTGCAG", "binding signal": "12000 fluorescence intensity (a.u.)"}
{"sequence": "TTTACTAAACTCGATCAGTTCTTCCCATATACTCTTGTGACGGAGTCACCTAGTGCAG", "binding signal": "9070 fluorescence intensity (a.u.)"}
{"sequence": "GGTGGGTGTGTGCTTGTTTCGGCGTGTGATTTGGGCGGAGCGGAGTCACCTAGTGCAG", "binding signal": "16500 fluorescence intensity (a.u.)"}
{"sequence": "CCAAGGGTGGGGCCTCTCGTCGTCTCGTCTCCTCTCGTCTCGGAGTCACCTAGTGCAG", "binding signal": "20400 fluorescence intensity (a.u.)"}
